8 molecules from PubChem BioAssay (NCI) can be followed below.

The panel holds about 83,000 compounds, 20% with a hit somewhere; the sample as a whole holds those more often.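 Cell lines were cultured in 96-well plates, exposed to a single compound concentration, and assessed for percent growth 48 hours later.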 Values without a mark were called inactive. Activity calls are given as the source filed them. How the source made its calls: active means growth percent below 10; inactive means the rest.

Experiment in all cases: NCI-60 one-dose screen, 48 h (100 = growth as untreated, 0 = no growth, -100 = all killed)
Common to all, as to conditions: 10 µM

For assay [1], the system named is DU-145 prostate.
The subject of assay [2] is K-562 leukemia.
The subject of assay [3] is MALME-3M melanoma.
In assay [4] the test system is MDA-MB-231 breast.
For assay [5], the system named is SF-268 CNS.
Assay [6] deals with SF-295 CNS.
In assay [7] the test system is SF-539 CNS.
Assay [8] has as its system UACC-257 melanoma.
In assay [9] the test system is M14 melanoma.
Assay [10] has as its system HCT-15 colon.
For assay [11], the system named is HT29 colon.
For assay [12], the system named is SNB-75 CNS.
For assay [13], the system named is U251 CNS.
The subject of assay [14] is PC-3 prostate.
Assay [15] concerns SK-MEL-5 melanoma.
In assay [16] the test system is UACC-62 melanoma.
In assay [17] the test system is LOX IMVI melanoma.
The test system of assay [18] is SK-MEL-28 melanoma.
For assay [19], the system named is RXF 393 renal.
Assay [20] concerns SNB-19 CNS.

With `O=C(COc1ccc(Cl)cc1Cl)Oc1coc(CSc2nc3ccccc3s2)cc1=O`, the growth in assay [1] was 106%; in [2], 83%; in [3] it was 93.4%; in assay [4] it was 86.8%; in assay [5], 102%; in assay [6] it was 105%. The growth in assay [7] was 98.6%; in assay [8] it was 27.3%; in [9] it was 110%; in assay [10], 103%; in [11], 114%; in assay [12], 112%. Further, the growth was 97.3% in assay [13]; 106% in assay [14]; -78% (active) in assay [15]; 70.5% in assay [16]; 90.5% in assay [17]; 131% in assay [18].
In the case of `COc1cc(-c2n/c(=C\c3c(O)[nH]c4ccccc34)cc3c2=Nc2ccccc2-3)cc(OC)c1OC`, the growth was 11.5% in assay [1]; 6.57% (active) in assay [2]; 10.8% in [4]; -22.3% (active) in assay [19]; 19.3% in assay [5]; 8.6% (active) in assay [6]. The growth in assay [7] is 1.21% (active); in assay [8], 56.2%; in assay [9] it was -5.09% (active); in [10] it was 14.3%; in assay [11], 4.2% (active); in assay [12], 5.55% (active). Also, the growth in [20] is 37.7%; in assay [13], 12.5%; in [14], 30.2%; in assay [15] it was 2.12% (active); in assay [16] it was 40%; in [17], 25.8%. In assay [18], the growth is 42.8%.
In the case of `CCOC(=O)c1sc(NC(=O)c2cc(OC)c(OC)c(OC)c2)nc1C`, the growth in assay [1] was 110%; in [2] it was 51.2%; in [4], 96.3%; in assay [19], 119%; in assay [5], 97.3%; in assay [6], 110%. Also, the growth in assay [7] was 103%; in [8], 108%; in assay [9] it was 118%; in assay [10] it was 96.9%; in assay [11], 99.8%; in assay [12], 98.5%. For the same molecule, the growth in assay [20] was 118%; in assay [13], 106%; in assay [14] it was 65.1%; in [15], 95.6%; in assay [16] it was 88.5%; in assay [17], 97.3%. In assay [18], the growth is 101%.
For the molecule `COc1ccc(/C(=C/c2cc(OC)c(OC)cc2[N+](=O)[O-])C(=O)O)cc1`, the growth in assay [1] was 124%; in [2], 94.6%; in assay [4], 96.7%; in assay [19] it was 126%; in [5] it was 111%; in assay [6] it was 121%. Also, the growth in assay [7] is 99.6%; in assay [8], 118%; in [9], 104%; in [10], 107%; in [11], 109%; in [12], 93.8%. Moreover, the growth in assay [20] was 106%; in [13] it was 107%; in assay [14], 99.2%; in assay [15], 110%; in assay [16] it was 106%; in assay [17], 97.1%. Moreover, the growth in assay [18] is 116%.
Regarding `COc1ccc(Cn2cc3c(c2-c2cc(OC)c(OC)c(OC)c2)CCc2cnoc2-3)cc1[N+](=O)[O-]`, the growth in assay [1] was 10.1%; in [2] it was 15.3%; in assay [4], 25.6%; in assay [19], 10.5%; in assay [5], 47.6%; in [6], -15.3% (active). The growth was -10.5% (active) in assay [7]; 78.1% in [8]; 11.4% in [9]; 34.2% in assay [10]; 13.1% in [11]; 18.5% in [12]. Besides, the growth in assay [20] was 43.2%; in assay [13] it was 39.8%; in assay [14] it was 27.6%; in assay [15], 16%; in [16], 35.4%; in assay [17] it was 39.6%. The growth in assay [18] is 68.9%.
`COc1c(C)c(C)c(OC)c2c1[nH]c(=O)c1c3cccnc3cn21`: the growth in assay [1] was 111%; in assay [2] it was 102%; in [4] it was 86.1%; in assay [19], 116%; in assay [5] it was 112%; in assay [6] it was 119%. The growth in assay [7] is 103%; in assay [8], 126%; in assay [9], 103%; in [10] it was 118%; in [11] it was 104%; in assay [12], 106%. Further, the growth in assay [20] is 108%; in assay [13] it was 106%; in [14] it was 97.3%; in assay [15] it was 119%; in assay [16], 98.4%; in [17] it was 107%. Besides, the growth in [18] is 125%.
For the molecule `O=C(OCC1OC(n2cc(C(F)(F)F)c(=O)[nH]c2=O)CC1OC(=O)c1ccc([N+](=O)[O-])cc1)c1ccc([N+](=O)[O-])cc1` (stereo unspecified), the growth in assay [1] was 30.3%; in assay [2], 62%; in [4], 95.3%; in [19], 80.3%; in assay [5] it was 55.6%; in [6], 63.5%. In addition, the growth is 18.3% in assay [7]; 38.4% in assay [8]; -17.6% (active) in assay [9]; 87% in assay [10]; 75.3% in [11]; 90.8% in assay [12]. Also, the growth in [20] is 94.5%; in assay [13], 76.1%; in assay [14] it was 71.7%; in assay [15], 43.2%; in [16], 30.7%; in assay [17] it was 64.2%. In assay [18], the growth is 86.9%.
Take `COC(=O)c1ccc(Cn2ccc(=O)[nH]c2=O)cc1`: the growth in assay [1] was 105%; in assay [2] it was 113%; in assay [4], 99.4%; in [19], 108%; in [5], 119%; in [6], 109%. The growth in assay [7] is 83.8%; in assay [8] it was 112%; in assay [9], 102%; in [10], 101%; in assay [11], 99.5%; in [12], 90.6%. The growth is 110% in assay [20]; 112% in assay [13]; 98.4% in assay [14]; 109% in assay [15]; 105% in assay [16]; 98.4% in assay [17]. In addition, the growth in [18] was 111%.
